Drawing on PubChem BioAssay AID1345085 (National Center for Advancing Translational Sciences (NCATS), 2018), this text covers Potency and activity change, negative = viability loss for 34 compounds.

Structures are written as SMILES. Inconclusive results are not listed. Unmarked numbers belong to inactive results. Activity calls are given as the source filed them. Calls follow the shape of the dose curve; as a rule, active = well fitted cell-killing curve with a large enough effect; inconclusive = small, poorly fitted or top-dose-only effect, or effect the other way; inactive = no such curve, though single readings can be large or run the other way.
% is scaled to controls: 0 for no effect and ±100 for the full control effect; potency is read from the fitted curve at half-maximal effect.

For this assay, the system named is CASKI. The experiment in a line: Confirmatory qHTS for gynecologic anti-cancer compounds from libraries of approved drugs and bioactive compounds. Also: nearly all actives have a fitted effect of over 55% in size. The note with it: gynecologic cancer cell panel viability, ATPlite luminescence, 48 h; series mostly up to 57.6 µM. The method in brief:
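Viability is measured as ATP-dependent luciferase light using ATPlite, read 15 min after reagent addition at room temperature. Compounds, in DMSO, span 57.5 uM down to 0.977 nM over 11 threefold steps for 48 h.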
For orientation: Quantitative high-throughput screening tests each substance at several concentrations.
For `CN1CCN(CCOc2cc(OC3CCOCC3)c3c(Nc4c(Cl)ccc5c4OCO5)ncnc3c2)CC1`, the Potency was 19.3 µM (active).
On the same count and under the same terms, the result for `C=CC(=O)Nc1cccc(Oc2nc(Nc3ccc(N4CCN(C)CC4)cc3)ncc2Cl)c1` reads 10.9 µM (active); that for `O=C(CCCCCCC(=O)Nc1ccccc1)NO`, 12.2 µM (active).
Still for that read-out and setting: the result for `COc1ccc(-c2ccc3c(N4CCOCC4C)nc(N4CCOCC4C)nc3n2)cc1CO` (centres undefined) reads “inactive”.
Still for that read-out and setting: the result for `COc1cc(F)c(F)c(Nc2ccc(I)cc2F)c1NS(=O)(=O)C1(CC(O)CO)CC1` (centres undefined) reads “inactive”.
In the case of `CCc1cccc(CC)c1NC(=O)N1Cc2[nH]nc(NC(=O)c3ccc(N4CCN(C)CC4)cc3)c2C1`, the Potency was 19.3 µM (active).
Take `CC[C@H](Nc1ncnc2nc[nH]c12)c1nc2cccc(F)c2c(=O)n1-c1ccccc1`: the activity change, negative = viability loss is -2.62% [at 10.7 µM].
In the case of `O=c1cc(CN2CCOCC2)occ1OCCCCCSc1ccnc2cc(C(F)(F)F)ccc12`, the Potency is 24.3 µM (active).
Same read-out and setting: the result for `CC(Oc1cc(-n2cnc3ccc(CN4CCN(C)CC4)cc32)sc1C(N)=O)c1ccccc1C(F)(F)F` (centres undefined) reads 13.7 µM (active).
Consider `Cc1cc(C2CCCCC2)n(O)c(=O)c1`, for which the Potency was 3.96 µM (active).
For the compound `CC[C@]1(O)C[C@H]2CN(CCc3c([nH]c4ccccc34)[C@@](C(=O)OC)(c3cc4c(cc3OC)N(C=O)[C@H]3[C@@](O)(C(=O)OC)[C@H](OC(C)=O)[C@]5(CC)C=CCN6CC[C@]43[C@@H]65)C2)C1`, the Potency entry was “inactive”.
Same read-out and setting: the result for `Cc1cnc(Nc2cccc(CN3CCOCC3)c2)nc1Nc1cccc(S(=O)(=O)NC(C)(C)C)c1` reads 15.3 µM (active).
Same read-out and setting: the result for `Cc1nc(N)ncc1-c1nc(N2CCOCC2)c2sc(C(C)(C)O)cc2n1` reads 0.769 µM (active); that for `CCOc1cc2ncc(C#N)c(Nc3ccc(F)c(Cl)c3)c2cc1NC(=O)/C=C/CN(C)C`, 8.63 µM (active); that for `O=C1c2c(O)ccc(O)c2C(=O)c2c(NCCNCCO)ccc(NCCNCCO)c21`, 7.69 µM (active).
On the same count and under the same terms, the result for `C[C@]12CCC(=O)C=C1[C@@H]1C[C@@H]1[C@H]1[C@@H]3[C@@H]4C[C@@H]4[C@@]4(CCC(=O)O4)[C@@]3(C)CC[C@@H]12` reads “inactive”; that for `Nc1nc(Cl)nc2c1ncn2C1OC(CO)C(O)C1F` (centres undefined), 1.22 µM (active); that for `CCCCN(CCCC)C(=O)CN1C[C@H](c2ccc3c(c2)OCO3)[C@@H](C(=O)O)[C@@H]1c1ccc(OC)cc1`, “inactive”.
As for `CCCC(Nc1nc(-c2ccc(NC(=O)NCC)c(OC)c2)ncc1C)c1cccnc1` (centres undefined), the Potency entry was “inactive”.
Same read-out and setting: the result for `CN(C[C@@H]1COCCO1)S(=O)(=O)Nc1ccc2ccc3ncc(-c4cnn(C)c4)cc3c(=O)c2c1` reads “inactive”; that for `OCc1ccc(-c2ccc(-c3ccc(CO)s3)o2)s1`, “inactive”.
Consider `COc1cc(N2CCC(N)CC2)ccc1Nc1ncc(Cl)c(-c2c[nH]c3ccccc23)n1`, for which the Potency was 24.3 µM (active).
On the same count and under the same terms, the result for `Nc1ccccc1NC(=O)c1ccc(CNC(=O)OCc2cccnc2)cc1` reads 15.3 µM (active); that for `O=c1c2ccccc2nc2n1CCc1c-2[nH]c2ccccc12`, “inactive”; that for `COc1ccccc1N1CCN(CC(O)COc2cccc3ccccc23)CC1` (centres undefined), “inactive”.
The same measure, in the same setting: the result for `Cc1ccc(C(=O)Nc2ccc(CN3CCN(C)CC3)c(C(F)(F)F)c2)cc1C#Cc1cnc2cccnn12` reads 21.7 µM (active); that for `CCCCc1nc2cc(/C=C/C(=O)NO)ccc2n1CCN(CC)CC`, 4.85 µM (active).
The same measure, in the same setting: the result for `Cc1nc(N)sc1-c1ccnc(Nc2ccc(N3CCOCC3)cc2)n1` reads 24.3 µM (active).
Take `CNC1CCC(N(Cc2cccc(-c3ccncc3)c2)C(=O)c2sc3ccccc3c2Cl)CC1` (centres undefined): the Potency was 34.3 µM (active).
Still for that read-out and setting: the result for `Cc1c(NC(=O)OCC2COCCN2)cn2ncnc(Nc3ccc4c(cnn4Cc4cccc(F)c4)c3)c12` (centres undefined) reads 19.3 µM (active); that for `CC(C)C[C@H](NC(=O)[C@@H](NC(=O)c1cccc(-c2ccccc2)n1)[C@@H](C)O)B(O)O`, 0.0611 µM (active); that for `Cn1cc(-c2ccc3ncc(Cc4ccc5ncccc5c4)n3n2)cn1`, “inactive”.
On the same count and under the same terms, the result for `CC(=O)OC12COC1CC(O)C1(C)C(=O)C(O)C3=C(C)C(OC(=O)C(O)C(NC(=O)OC(C)(C)C)c4ccccc4)CC(O)(C(OC(=O)c4ccccc4)C21)C3(C)C` (centres undefined) reads “inactive”; that for `CCN(CC)CCNC(=O)c1c(C)[nH]c(/C=C2\C(=O)Nc3ccc(F)cc32)c1C`, 56.2 µM (active).
